Each structure is given as a SMILES string. Inconclusive results are not listed. Values without a mark were called inactive. Active and inactive are the calls of the source. Calls come from the whole dose curve; as a rule, active = well fitted inhibition curve with a large enough effect; inconclusive = small, poorly fitted or top-dose-only effect; inactive = no such curve, though single readings can be large or run the other way.

Sequence of Luciferin 4-monooxygenase (Photinus pyralis) (P08659 whole entry, looked up): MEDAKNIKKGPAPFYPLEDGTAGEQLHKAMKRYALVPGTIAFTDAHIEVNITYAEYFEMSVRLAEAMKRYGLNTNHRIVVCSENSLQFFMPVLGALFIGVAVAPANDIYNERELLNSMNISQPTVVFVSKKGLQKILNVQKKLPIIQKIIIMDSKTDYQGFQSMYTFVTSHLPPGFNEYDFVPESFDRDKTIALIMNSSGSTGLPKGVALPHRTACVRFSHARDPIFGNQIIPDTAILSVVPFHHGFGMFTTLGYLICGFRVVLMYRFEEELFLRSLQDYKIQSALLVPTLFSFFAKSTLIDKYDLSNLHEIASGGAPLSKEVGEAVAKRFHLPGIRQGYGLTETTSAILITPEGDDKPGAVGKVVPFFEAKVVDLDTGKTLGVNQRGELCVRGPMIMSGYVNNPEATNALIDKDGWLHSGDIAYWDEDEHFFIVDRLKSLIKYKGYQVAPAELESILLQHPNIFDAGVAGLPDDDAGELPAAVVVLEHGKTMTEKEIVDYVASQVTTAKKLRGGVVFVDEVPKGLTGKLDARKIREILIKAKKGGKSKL

This experiment concerns the target Luciferin 4-monooxygenase (Photinus pyralis) (UniProt P08659). The experiment can be described thus: FLuc inhibitory activity for the follow-up compounds in a biochemical assay with Km concentrations of substrate. Conditions: purified FLuc, Km substrates, luminescence; series mostly up to 57.5 µM; activity change, negative = inhibition: at the top concentration. An excerpt:
NCGC Assay Overview: Firefly (Photinus pyralis) luciferase is one of the most commonly used transcriptional reporters. It is considered one of the more dynamically responsive reporters - that is, responsive to changes in reporter transcription - as it requires no post-translational modifications and is enzymatically active directly after protein synthesis (Wood, 1998). With no endogenous expression in mammalian cells and without the requirement of external excitation, it offers very little background signal, thus generally providing excellent signal to background for most assays. Previous profiling work to determine the prevalence of compounds that affect FLuc enzymatic activity (PubChem AID 411) identified that ~3% of the MLSMR library (then at ~72K) inhibited FLuc. […] Of the compounds identified in this profile that inhibited FLuc, 151 compounds were selected for further analysis, in an effort to better understand their mode of inhibiting FLuc. The assay described here confirms the FLuc inhibitory activity of the 151 compounds.
NCGC Assay Protocol Summary: Reagents: 50mM Tris acetate, pH 7.5; 10mM Mg acetate; 10uM D-luciferin (Sigma #L9504); 10uM ATP; 0.01% Tween-20; 0.05% BSA; 10nM P. pyralis luciferase (Sigma #L9506) Control compounds used were two known firefly luciferase inhibitors (3-(5-(3-chlorophenyl)-1,2,4-oxadiazol-3-yl)benzoic acid and 5-(2-fluorophenyl)-3-phenyl-1,2,4-oxadiazole), and DMSO. Three microliters containing firefly luciferase substrates in buffer (final concentrations: 50mM Tris acetate, pH 7.5, 10mM Mg acetate, 0.01% Tween-20, 0.05% BSA, 10uM D-luciferin, and 10uM ATP) are dispensed into each well of a Greiner white, solid-bottom 1536-well format plate using a flying reagent dispenser (FRD). These assay plates were then treated with 23nL of compound or DMSO using a Kalypsys pin tool, which allows for delivery of a 12-point intraplate titration of each compound to the assay plate (quantitative HTS), with a final compound concentrations ranging from approximately ~60uM to 0.3nM. One microliter of firefly luciferase in 500mM Tris-acetate buffer was then delivered by FRD to each well for a final enzyme concentration of 10nM. Luciferase activity was then measured using a ViewLux CCD imager (PerkinElmer), with an average exposure time of 2-30 seconds (2X binning, medium/high gain).
For the molecule `CC(C)c1ccc(-c2nc3ccccc3s2)cc1`, the Potency was 0.0291 µM (active).

For the molecule `O=C(Nc1ccccc1C(=O)Nc1ccccc1C(=O)O)c1ccccc1`, the Potency is 16.3 µM (active). The same measure, in the same setting: to `COc1ccc2nc(NC(=O)c3ccccc3C(=O)O)sc2c1` belongs 18.3 µM (active); to `CCOc1c(Cl)cc(C(=O)Nc2ccccc2C(=O)O)cc1Cl`, 18.3 µM (active). Same read-out and setting: the figure for `O=C(Nc1ccccc1C(=O)O)c1cccc(S(=O)(=O)N2CCCC2)c1` is 13 µM (active); for `Cc1c(NS(C)(=O)=O)cccc1-c1nc2ccccc2s1` it is 8.19 µM (active); for `CCOc1ccc2nc(NC(=O)Cc3cccs3)sc2c1` it is 10.3 µM (active). On the same count and under the same terms, to `O=C(Nc1ccccc1C(=O)O)c1ccc(Cl)c(S(=O)(=O)N2CCOCC2)c1` belongs 8.19 µM (active); to `O=C(O)c1ccccc1NC(=O)c1ccccc1Nc1ccccc1`, 18.3 µM (active). Regarding `O=C(Nc1ccccc1C(=O)O)c1cc(S(=O)(=O)NCc2ccccc2)ccc1Cl`, the “activity change, negative = inhibition” value was -4.34%. As to `COc1cc(OC)cc(-c2nc3ccccc3s2)c1`, the Potency is 6.51 µM (active).

For `CCc1noc(C)c1C(=O)Nc1nc2ccc(OC)cc2s1`, the Potency was 13 µM (active). `CCOc1ccc2nc(NC(=O)c3ccoc3C)sc2c1`: the Potency was 0.651 µM (active).

Consider `COc1ccc(-c2nc3ccccc3s2)cc1O`, for which the Potency is 0.146 µM (active). In the case of `COc1ccc(CC(=O)Nc2cccc(C(=O)Nc3ccccc3C(=O)O)c2)cc1OC`, the Potency is 41.1 µM (active).

On to `O=C(Nc1ccccc1C(=O)O)c1cccc(NC(=O)c2ccco2)c1`, for which the Potency was 18.3 µM (active). Same read-out and setting: the figure for `Cc1ccc(C(=O)O/N=C(\N)c2ccccn2)cc1` is 0.0291 µM (active). As for `COc1ccc2nc(NC(=O)c3nc(S(=O)(=O)Cc4ccc(C)cc4)ncc3Cl)sc2c1`, the “activity change, negative = inhibition” value was -9.87%. Turning to `O=C(Cc1ccccc1)Nc1ccccc1C(=O)Nc1ccc(C(=O)O)cc1`, the “activity change, negative = inhibition” value was -2.27%. With `Nc1ccc2nc(-c3ccc(O)cc3)sc2c1`, the Potency was 0.41 µM (active). Take `Cc1ccc(C(=O)Nc2ccc(C(=O)O)cc2)cc1S(=O)(=O)Nc1ccccc1`: the “activity change, negative = inhibition” value is 18.1%.

For `Cc1ccc2nc(-c3ccc(NC(=O)CN4CCN(C(=O)c5ccco5)CC4)cc3)sc2c1`, the Potency is 5.8 µM (active).

As to `COc1ccc2nc(NC(=O)C3CCN(S(=O)(=O)c4cccnc4)CC3)sc2c1`, the “activity change, negative = inhibition” value was -9.68%. On to `COc1ccccc1C(=O)Nc1ccc(C(=O)O)cc1`, for which the “activity change, negative = inhibition” value is -16.1%. As for `O=C(Nc1ccccc1C(=O)O)c1cccc(NC(=O)c2ccccc2Br)c1`, the Potency was 32.6 µM (active). Still for that read-out and setting: to `COc1ccc2nc(NC(=O)c3ccco3)sc2c1` belongs 1.03 µM (active); to `O=C(Nc1ccc(-c2nc3ccccc3s2)cc1)C1=COCCO1`, 0.0919 µM (active); to `CC(=O)Nc1cccc(C(=O)Nc2ccccc2C(=O)O)c1`, 32.6 µM (active). On the same count and under the same terms, the figure for `CCOc1ccc2nc(NC(=O)c3ccccn3)sc2c1` is 0.517 µM (active); for `COc1ccc2nc(NC(=O)c3ccc(NS(=O)(=O)c4cccs4)cc3)sc2c1` it is 10.3 µM (active); for `COc1ccc2nc(NC(=O)c3ccc4ncsc4c3)sc2c1` it is 1.63 µM (active). On the same count and under the same terms, to `c1ccc2sc(-c3ccc4c(c3)OCO4)nc2c1` belongs 0.326 µM (active). Take `CC(C)(C)NC(=O)c1ccccc1-c1nc2ccccc2s1`: the “activity change, negative = inhibition” value is -8.09%.

For the molecule `CC(=O)Oc1ccc(C(=O)Nc2ccccc2C(=O)Nc2cccc(C(=O)O)c2)cc1`, the Potency was 6.51 µM (active). Still for that read-out and setting: the figure for `O=C(Nc1ccccc1C(=O)O)c1cccc(NC(=O)c2ccccc2Cl)c1` is 23.1 µM (active). Same read-out and setting: to `Nc1ccc(-c2nc3ccc(N)cc3s2)cc1` belongs 0.326 µM (active); to `CCn1c(C)nc2cc(-c3nc4n(n3)Cc3ccccc3-4)ccc21`, 0.0231 µM (active). On the same count and under the same terms, the figure for `CCOc1ccc(C(=O)Nc2cccc(C(=O)O)c2)cc1Cl` is 0.058 µM (active). As to `O=S(=O)(c1ccc(-c2nc3ccccc3s2)cc1)N1CCCC1`, the “activity change, negative = inhibition” value is -0.117%. Turning to `COc1ccc(C(=O)Nc2nc3ccc(OC)cc3s2)cc1`, the Potency was 1.83 µM (active).

The record behind these values is PubChem BioAssay AID602357 (National Center for Advancing Translational Sciences (NCATS), 2012).
